Test results as given in ChEMBL document CHEMBL3988442, “University of Dundee, Small-Polar-MMV Screening Library” (2021).
For some of these results: Results with a measured potency or affinity are listed apart.

What was measured:
Set-up in all cases: scale not given: direction of the effect not stated beside the values
[1] = biological target: Protein translocase subunit SecA (Escherichia coli (strain K12)) (UniProt P10408); assay: Assay to Identify E. coli SecA ATPase Inhibitors; type: functional; settings: 30 µM
Chain of Protein translocase subunit SecA (Escherichia coli (strain K12)) (P10408 whole entry): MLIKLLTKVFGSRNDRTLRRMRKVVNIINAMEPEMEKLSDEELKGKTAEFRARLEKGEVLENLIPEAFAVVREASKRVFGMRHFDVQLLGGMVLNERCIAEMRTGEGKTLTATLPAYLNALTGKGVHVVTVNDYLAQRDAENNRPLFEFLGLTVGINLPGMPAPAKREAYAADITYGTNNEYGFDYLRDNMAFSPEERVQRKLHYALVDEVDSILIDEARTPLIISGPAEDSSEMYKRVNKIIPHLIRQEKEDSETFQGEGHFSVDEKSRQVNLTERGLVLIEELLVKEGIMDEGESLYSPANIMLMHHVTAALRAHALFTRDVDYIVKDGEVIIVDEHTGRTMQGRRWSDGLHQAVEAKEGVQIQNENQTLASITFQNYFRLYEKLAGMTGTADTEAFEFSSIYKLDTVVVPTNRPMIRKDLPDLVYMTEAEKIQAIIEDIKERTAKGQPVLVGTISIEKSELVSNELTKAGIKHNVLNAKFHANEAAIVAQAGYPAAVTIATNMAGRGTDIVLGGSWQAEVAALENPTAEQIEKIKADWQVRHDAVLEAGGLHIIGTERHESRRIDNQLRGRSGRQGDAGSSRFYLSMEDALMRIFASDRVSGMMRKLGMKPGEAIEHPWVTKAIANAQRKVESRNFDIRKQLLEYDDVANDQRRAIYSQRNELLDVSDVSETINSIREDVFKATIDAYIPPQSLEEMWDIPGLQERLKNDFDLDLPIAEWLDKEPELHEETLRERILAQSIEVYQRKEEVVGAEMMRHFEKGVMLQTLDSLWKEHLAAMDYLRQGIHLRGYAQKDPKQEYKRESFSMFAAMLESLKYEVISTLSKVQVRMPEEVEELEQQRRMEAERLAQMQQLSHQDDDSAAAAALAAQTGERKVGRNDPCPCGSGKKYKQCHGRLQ

[2] = biological target: T1, Ubiquitin-activating enzyme e1, putative (Leishmania donovani (strain BPK282A1)) (UniProt E9BSI1); assay: Leishmania donovani Ubiquitin Activating Enzyme (LdE1); type: functional; settings: 30 µM
T1 sequence (whole entry): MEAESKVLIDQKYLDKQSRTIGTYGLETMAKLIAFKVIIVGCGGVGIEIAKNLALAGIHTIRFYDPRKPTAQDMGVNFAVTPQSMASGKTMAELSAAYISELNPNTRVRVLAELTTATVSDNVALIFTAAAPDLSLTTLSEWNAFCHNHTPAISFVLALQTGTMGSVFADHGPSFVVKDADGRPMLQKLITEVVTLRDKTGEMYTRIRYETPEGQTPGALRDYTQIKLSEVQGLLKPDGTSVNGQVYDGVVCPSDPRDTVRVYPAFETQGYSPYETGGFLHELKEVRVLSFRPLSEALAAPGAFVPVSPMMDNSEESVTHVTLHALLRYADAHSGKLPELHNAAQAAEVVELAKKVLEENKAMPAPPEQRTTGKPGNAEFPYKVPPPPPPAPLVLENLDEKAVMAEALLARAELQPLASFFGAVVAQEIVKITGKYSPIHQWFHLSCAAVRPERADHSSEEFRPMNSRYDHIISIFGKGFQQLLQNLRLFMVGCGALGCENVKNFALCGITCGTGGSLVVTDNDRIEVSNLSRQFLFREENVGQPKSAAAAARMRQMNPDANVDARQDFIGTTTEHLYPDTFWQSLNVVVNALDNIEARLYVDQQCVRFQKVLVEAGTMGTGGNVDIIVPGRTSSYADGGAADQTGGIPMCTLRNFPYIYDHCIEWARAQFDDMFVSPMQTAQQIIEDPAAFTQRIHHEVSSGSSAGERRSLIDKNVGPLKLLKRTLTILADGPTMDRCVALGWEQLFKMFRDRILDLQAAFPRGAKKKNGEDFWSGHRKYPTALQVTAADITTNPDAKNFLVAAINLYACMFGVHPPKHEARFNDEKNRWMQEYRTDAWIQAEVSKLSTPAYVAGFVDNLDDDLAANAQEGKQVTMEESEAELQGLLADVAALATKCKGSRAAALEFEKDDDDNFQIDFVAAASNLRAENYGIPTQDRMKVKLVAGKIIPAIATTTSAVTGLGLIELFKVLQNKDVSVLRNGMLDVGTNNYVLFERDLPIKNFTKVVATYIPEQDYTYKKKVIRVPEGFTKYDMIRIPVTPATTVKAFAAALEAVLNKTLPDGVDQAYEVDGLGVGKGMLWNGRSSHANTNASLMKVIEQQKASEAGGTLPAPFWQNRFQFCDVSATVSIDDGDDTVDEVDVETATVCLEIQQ

[3] = biological target: AMP-activated protein kinase, AMPK (Homo sapiens) (UniProt P54646+O43741+P54619+Q9UGJ0+Q9Y478+Q13131+Q9UGI9); assay: AMP-dependent Kinase enzyme assay. An in vitro enzyme assay that detects ADP turnover that is directly proportional to AMPK activity. This uses naive AMPK that is activated during the assay with MK-8722; type: functional; settings: 30 µM
[4] = biological target: Sialic acid-binding Ig-like lectin 9 (Homo sapiens) (UniProt Q9Y336); assay: Hs-Siglec9 ALPHAscreen SOP 20170721; settings: 10 µM
Chain of Sialic acid-binding Ig-like lectin 9 (Homo sapiens) (Q9Y336 whole entry): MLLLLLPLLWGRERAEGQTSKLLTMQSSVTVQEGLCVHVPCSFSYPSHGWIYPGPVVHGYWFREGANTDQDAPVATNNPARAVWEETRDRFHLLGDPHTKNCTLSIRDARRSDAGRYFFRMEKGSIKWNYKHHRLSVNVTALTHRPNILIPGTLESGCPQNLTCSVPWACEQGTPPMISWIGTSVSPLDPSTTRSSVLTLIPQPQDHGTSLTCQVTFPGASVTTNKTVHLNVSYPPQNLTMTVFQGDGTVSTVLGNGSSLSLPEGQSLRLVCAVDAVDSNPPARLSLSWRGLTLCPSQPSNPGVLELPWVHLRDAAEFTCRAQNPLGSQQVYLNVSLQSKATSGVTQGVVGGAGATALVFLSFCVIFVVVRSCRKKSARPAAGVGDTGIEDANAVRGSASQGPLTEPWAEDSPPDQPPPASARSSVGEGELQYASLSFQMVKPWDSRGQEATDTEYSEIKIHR

[5] = test system: Trypanosoma cruzi; assay: Trypanosoma cruzi phosphomannomutase and mannose-1-phosphate guanylyltransferase assay; type: functional; settings: 10 µM
[6] = biological target: T2, Arginase-2, mitochondrial (Homo sapiens) (UniProt P78540); assay: in vitro enzyme assay to detect the production of urea directly proportional to the activity of Arginase II; type: functional; settings: 33.3 µM; note: in the data most compounds retested in dose-response had high values
T2 sequence (whole entry): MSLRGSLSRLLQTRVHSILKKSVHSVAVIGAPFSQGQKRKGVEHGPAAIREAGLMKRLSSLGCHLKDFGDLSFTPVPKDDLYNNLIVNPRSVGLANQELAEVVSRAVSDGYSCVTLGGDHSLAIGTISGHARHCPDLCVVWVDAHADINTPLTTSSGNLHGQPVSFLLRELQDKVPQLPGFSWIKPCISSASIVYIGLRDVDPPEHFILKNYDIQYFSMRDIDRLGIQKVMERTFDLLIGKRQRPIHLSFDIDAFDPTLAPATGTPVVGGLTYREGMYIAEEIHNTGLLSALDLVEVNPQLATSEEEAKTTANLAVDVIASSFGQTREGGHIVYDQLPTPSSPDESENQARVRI

[7] = biological target: T3, Proteasome subunit beta (Trypanosoma cruzi) (UniProt O96673); assay: Trypanosoma cruzi proteasome chymotrypsin-like activity (TcProtChymo) assay.; note: in the data most compounds retested in dose-response had high values; type: functional; settings: 9.37 µM
T3 sequence (whole entry): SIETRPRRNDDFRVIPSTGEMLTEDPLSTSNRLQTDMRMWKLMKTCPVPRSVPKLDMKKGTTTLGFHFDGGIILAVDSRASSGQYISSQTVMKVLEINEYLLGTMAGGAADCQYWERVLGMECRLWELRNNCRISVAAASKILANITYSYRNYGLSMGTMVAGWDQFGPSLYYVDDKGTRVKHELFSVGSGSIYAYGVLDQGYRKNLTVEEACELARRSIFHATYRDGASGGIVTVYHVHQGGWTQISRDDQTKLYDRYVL

[8] = species on record: Homo sapiens; assay: To identify inhibition of the IFN signalling (Jak-Stat) pathway via expression of an eGFP reporter gene under the control of an IFN-stimulated response element (ISRE) containing MxA promoter.; type: functional; settings: 30 µM
[9] = biological target: T4, Tyrosyl-tRNA synthetase, putative (Trypanosoma cruzi (strain CL Brener)) (UniProt Q4DSP6); assay: Trypanosoma cruzi tyrosyl tRNA synthetase (TcYRS) _High Tyrosine SOP; type: functional; settings: 30 µM; note: in the data most compounds retested in dose-response had high values
T4 sequence (whole entry): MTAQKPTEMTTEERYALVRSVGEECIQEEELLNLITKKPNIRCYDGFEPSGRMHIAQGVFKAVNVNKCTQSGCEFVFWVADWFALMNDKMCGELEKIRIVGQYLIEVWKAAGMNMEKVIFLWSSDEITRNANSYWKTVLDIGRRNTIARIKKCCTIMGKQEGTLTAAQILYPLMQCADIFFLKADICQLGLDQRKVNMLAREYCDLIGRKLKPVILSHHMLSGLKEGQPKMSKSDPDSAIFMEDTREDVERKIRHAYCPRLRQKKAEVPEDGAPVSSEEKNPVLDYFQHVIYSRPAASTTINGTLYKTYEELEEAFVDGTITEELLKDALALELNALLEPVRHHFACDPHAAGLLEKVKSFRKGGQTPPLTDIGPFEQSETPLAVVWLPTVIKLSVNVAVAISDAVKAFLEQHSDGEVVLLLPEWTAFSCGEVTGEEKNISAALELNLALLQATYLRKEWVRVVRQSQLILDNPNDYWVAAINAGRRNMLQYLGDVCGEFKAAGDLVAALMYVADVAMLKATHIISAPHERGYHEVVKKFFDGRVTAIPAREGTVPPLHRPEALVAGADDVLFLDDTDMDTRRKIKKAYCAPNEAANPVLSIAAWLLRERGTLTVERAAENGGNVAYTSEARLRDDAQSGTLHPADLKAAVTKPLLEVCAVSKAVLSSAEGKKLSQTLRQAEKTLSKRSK

[10] = biological target: T4, Tyrosyl-tRNA synthetase, putative (Trypanosoma cruzi (strain CL Brener)); assay: Trypanosoma cruzi tyrosyl tRNA synthetase (TcYRS) SOP; type: functional; settings: 30 µM
[11] = biological target: Chromo domain-containing protein 1 (Saccharomyces cerevisiae (strain ATCC 204508 / S288c) (Baker's yeast)) (UniProt P32657); assay: ScCHD-1 Enzyme Inhibition Assay; type: functional; settings: 30 µM; note: in the data most compounds retested in dose-response had high values
Chain of Chromo domain-containing protein 1 (Saccharomyces cerevisiae (strain ATCC 204508 / S288c) (Baker's yeast)) (P32657 whole entry, the tested form may be a part): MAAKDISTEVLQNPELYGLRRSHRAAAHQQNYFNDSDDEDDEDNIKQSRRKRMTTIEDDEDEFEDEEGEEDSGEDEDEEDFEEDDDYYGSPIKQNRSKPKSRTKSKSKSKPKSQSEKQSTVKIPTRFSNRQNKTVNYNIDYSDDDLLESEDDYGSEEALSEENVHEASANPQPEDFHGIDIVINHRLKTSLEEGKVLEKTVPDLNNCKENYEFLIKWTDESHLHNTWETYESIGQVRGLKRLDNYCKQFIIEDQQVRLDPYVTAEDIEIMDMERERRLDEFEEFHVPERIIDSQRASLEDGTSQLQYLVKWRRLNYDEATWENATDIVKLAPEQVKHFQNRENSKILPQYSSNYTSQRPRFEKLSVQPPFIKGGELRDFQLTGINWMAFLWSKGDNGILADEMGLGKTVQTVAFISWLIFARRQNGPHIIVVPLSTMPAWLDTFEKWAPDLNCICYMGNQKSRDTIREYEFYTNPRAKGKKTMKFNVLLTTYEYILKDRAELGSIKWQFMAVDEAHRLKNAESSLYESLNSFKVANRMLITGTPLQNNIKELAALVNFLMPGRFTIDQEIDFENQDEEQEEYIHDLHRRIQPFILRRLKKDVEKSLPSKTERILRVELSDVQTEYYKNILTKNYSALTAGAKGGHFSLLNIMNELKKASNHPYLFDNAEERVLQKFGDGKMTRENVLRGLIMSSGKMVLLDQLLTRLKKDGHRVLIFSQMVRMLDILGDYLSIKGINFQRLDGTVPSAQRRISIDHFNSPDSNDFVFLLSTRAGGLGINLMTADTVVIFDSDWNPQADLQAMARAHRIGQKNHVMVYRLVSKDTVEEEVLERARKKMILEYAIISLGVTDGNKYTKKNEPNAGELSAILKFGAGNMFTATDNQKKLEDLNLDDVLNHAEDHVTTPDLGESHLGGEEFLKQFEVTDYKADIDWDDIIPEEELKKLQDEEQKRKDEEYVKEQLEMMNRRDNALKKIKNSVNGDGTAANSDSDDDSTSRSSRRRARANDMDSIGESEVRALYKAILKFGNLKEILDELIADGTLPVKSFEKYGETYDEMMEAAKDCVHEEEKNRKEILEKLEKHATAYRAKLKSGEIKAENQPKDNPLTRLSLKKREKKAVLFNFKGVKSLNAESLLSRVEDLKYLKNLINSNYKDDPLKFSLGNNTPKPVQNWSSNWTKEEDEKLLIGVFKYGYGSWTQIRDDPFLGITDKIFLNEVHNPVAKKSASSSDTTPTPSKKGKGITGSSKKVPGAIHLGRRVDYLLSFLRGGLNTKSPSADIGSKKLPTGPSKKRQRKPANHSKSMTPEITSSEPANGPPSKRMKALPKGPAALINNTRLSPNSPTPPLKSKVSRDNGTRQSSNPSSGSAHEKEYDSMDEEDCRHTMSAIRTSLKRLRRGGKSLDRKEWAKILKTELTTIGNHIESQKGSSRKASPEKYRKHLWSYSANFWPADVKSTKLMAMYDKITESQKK

| SMILES | Percent Effect [1] | Percent Effect [2] | Percent Effect [3] | Percent Effect [4] | Percent Effect [5] | Percent Effect [6] | Percent Effect [7] | Percent Effect [8] | Percent Effect [9] | Percent Effect [10] | Percent Effect [11] |
| --- | --- | --- | --- | --- | --- | --- | --- | --- | --- | --- | --- |
| CCOC[C@H]1CC[C@H]2[C@H](CCN2C(=O)c2ccncc2F)O1 | -2.56% | 2.7% | 3.1% | -3.88% | 1.07% | 3.72% | 5.92% | -17.8% | 2.15% | 3.7% | -2.81% |
| Cc1cc(C(=O)N2C[C@@H]3[C@@H](C2)OCC(=O)N3CC2CC2)no1 | -1.71% | -31.2% | 5.62% | 6.36% | -6.98% | -16.6% | 4.49% | 6.95% | -54.8% | -90.1% | 0.00283% |
| CN(Cc1ccccc1)C1COC2(CCN(Cc3nccs3)CC2)C1 (stereo not drawn) | -6.64% | 13.3% | -9.84% | 1.43% | 3.09% | -51.1% | 4.79% | -4.42% | 4.17% | 7.5% | -9.89% |
| Cc1csc(N2CCN(Cc3ccccn3)CC2C)n1 (stereo not drawn) | -3.15% | 5.48% | -20.3% | -2.48% | -2.74% | 0.909% | 13.3% | 19.9% | 9.68% | 12.5% | -2.29% |
| Cc1csc(C2CCCCN2C(=O)CN(C)Cc2ccccc2)n1 (stereo not drawn) | -1.2% | -1.27% | 11% | 7.48% | -1.33% | 3.23% | 0.515% | -0.936% | 1.04% | 2.53% | 7.65% |
| Cc1nc2cc(C3CCN(Cc4cccc(F)c4F)C3)nn2c(O)c1C (stereo not drawn) | -0.873% | 12.2% | 12.9% | -3.49% | 0.988% | -1.16% | 2.81% | 10.8% | 3.23% | 11.7% | -14.4% |
| COCC(=O)N1CCCC2(CCN(c3ccsc3)C2=O)C1 (stereo not drawn) | -5.59% | 2.67% | 5.83% | -0.603% | -1.18% | -0.699% | -5.73% | 26.1% | 0% | -1.28% | 4.35% |
| CCc1ccc(CNC(=O)N2CCN(Cc3cc(C)no3)CC2)s1 | -3.56% | 15.8% | 7.06% | -6.42% | -9.24% | -1.08% | 17.2% | 13.6% | 2.46% | 6.17% | -7.04% |
